Bioassay records deposited in PubChem BioAssay by The Scripps Research Institute Molecular Screening Center.
Sampled rows, rich in hits. Any-hit rate of the full collection: about 3.4%.
ADAM10 inh = inhibits human ADAM10; hit rate 0.62% among 370,000; recombinant ADAM10, EDANS/DABCYL FRET peptide cleavage, 3 h; inhibition, % at 7 µM;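 active means inhibition above a per-campaign cutoff equal to the mean of compounds falling between control-based bounds plus 3 SD, cut at about 20% in these data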;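 further: 0% = DMSO wells while the 100% control is not disclosed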
KLK7 zymogen act = activators of human kallikrein-7 zymogen; purified proKLK7, EDANS-DABCYL substrate fluorescence; 100% is mature enzyme control, 0% vehicle; P49862; activation, % at 7 µM; hit rate 0.9% among 370,000; AID 652039;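 active means activation above the mean of all tested compounds plus 3 SD, computed per campaign excluding outliers beyond control limits, cut at about 13% in these data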
HGIII-sPLA2 inh = Inhibits HGIII-sPLA2 liposome hydrolysis, primary screen. inhibition, % at 12.2 µM. Q9NZ20. hit rate 0.56% among 370,000. QFRET BODIPY PC-A2 liposome hydrolysis, fluorescence;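 active means inhibition above mean plus 3 SD of compounds lying within the high and low control bounds, cut at about 19% in these data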;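 further: 0% = median of test compound wells and 100% = no enzyme DMSO wells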
ADAM17 inh = inhibitors of human ADAM17; recombinant ADAM17, EDANS/DABCYL FRET peptide cleavage; hit rate 0.83% among 370,000; inhibition, % at 6.95 µM;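 active means inhibition above the mean of compounds lying between control limits plus 3 SD, set per campaign, cut at about 8.5% in these data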;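 further: 0% = DMSO-only wells as the low control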
Target sequence (P78536 215-824 limits assumed): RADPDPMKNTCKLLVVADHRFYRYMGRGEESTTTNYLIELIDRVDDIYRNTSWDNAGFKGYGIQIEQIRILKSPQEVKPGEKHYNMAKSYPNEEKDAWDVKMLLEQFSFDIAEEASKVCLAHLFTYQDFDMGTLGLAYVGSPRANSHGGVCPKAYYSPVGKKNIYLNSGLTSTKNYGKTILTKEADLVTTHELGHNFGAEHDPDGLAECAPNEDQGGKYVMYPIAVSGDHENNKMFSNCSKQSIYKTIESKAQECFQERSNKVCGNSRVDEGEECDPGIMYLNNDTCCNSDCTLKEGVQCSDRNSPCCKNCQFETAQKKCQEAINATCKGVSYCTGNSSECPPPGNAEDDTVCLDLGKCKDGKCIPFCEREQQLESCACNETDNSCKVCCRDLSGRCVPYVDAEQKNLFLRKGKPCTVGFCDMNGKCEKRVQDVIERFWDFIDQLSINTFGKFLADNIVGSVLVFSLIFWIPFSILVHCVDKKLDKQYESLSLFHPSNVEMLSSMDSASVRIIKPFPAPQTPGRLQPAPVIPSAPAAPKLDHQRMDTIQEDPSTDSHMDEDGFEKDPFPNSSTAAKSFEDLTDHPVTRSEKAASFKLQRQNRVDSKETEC
PLCb3 inh = PLC-beta3 (human) inhibition, primary screen | Q01970 | Purified PLC-beta3, fluorogenic substrate, fluorescence | inhibition, % at 12.2 µM | hit rate 0.18% among 370,000; in the data active means inhibition above about 11%;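 further: 0% = median of compound wells on plate and 100% = full blocker control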
PLCg1 inh = blocks human PLC-gamma1 enzyme activity; purified PLC-gamma1, fluorogenic substrate, fluorescence; inhibition, % at 12.2 µM; hit rate 0.84% among 370,000; AID 720700; in the data active means inhibition above about 9.5%
ADAM10 counter = counter-screen for ADAM17 exosite inhibitors: inhibitors of human ADAM10. shares compounds with ADAM17 inh. AID 743256. inhibition, % at 6.95 µM. recombinant ADAM10, EDANS/DABCYL FRET peptide cleavage, 3 h. hit rate 47% among 2,900;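 active means mean inhibition over the triplicate runs exceeds the activity threshold set in the earlier primary screen, cut at about 20% in these data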;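 further: 0% = DMSO wells and 100% = marimastat wells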
ADAM17 confirm = confirmation of inhibitors of human ADAM17. shares compounds with ADAM17 inh. recombinant ADAM17, EDANS/DABCYL QFRET peptide cleavage. inhibition, % at 6.95 µM. hit rate 65% among 2,900;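 active means mean inhibition across replicates above the hit cutoff set in the primary screen, cut at about 8.5% in these data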;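 further: 0% = DMSO wells and 100% = marimastat wells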
Active calls of the source: *; i = inactive; · = not tested or not shown.

SMILES	ADAM10 inh	KLK7 zymogen act	HGIII-sPLA2 inh	ADAM17 inh	PLCb3 inh	PLCg1 inh	ADAM10 counter	ADAM17 confirm
O=C(CCC(=O)Nc1ccccc1)NCCO	3	0	8	11*	10	9	-8	-2
COC(=O)c1ccc(Cn2ccc3ccc(-c4ccc5ccn(C(=O)c6ccccc6)c5c4)cc32)cc1	-30	-23	-2	-9	-32	-27	·	·
CCCCN(C(=O)C1CC(=O)N(c2ccc(C)cc2)C1)c1c(N)n(CCC)c(=O)[nH]c1=O (configuration not stated)	-1	0	8	11*	-2	4	-5	-2
CCCC(=O)N1CC2(C)CN(C(=O)CCC)CC(CCC)(C1)C2=O	8	0	-2	12*	7	4	5	5
CSCCC(NS(=O)(=O)c1ccc(Cl)cc1)C(=O)OCC(=O)c1c(C)[nH]c2ccccc12 (configuration not stated)	20	-1	-59	9.7*	3	3	29*	17*
COc1ccc(N2CCN(C(=O)CCC(=O)N3CCOc4ccc(C)cc43)CC2)cc1	-9	0	3	0	-2	0	·	·
Cc1[nH]n(-c2ccccc2)c(=O)c1N=Nc1ccc2c(c1)OCCO2	-3	0	5	-2	3	-1	·	·
Cc1ccc(N(CC(=O)Nc2cc(Cl)ccc2Oc2ccccc2)S(C)(=O)=O)c(C)c1	16	1	-26	13*	0	3	41*	22*
OC(c1ccc(-c2ccccc2)cc1)c1ncc(-c2ccc(F)cc2)[nH]1 (configuration not stated)	19	1	1	11*	1	3	23*	12*
CCN(CC)S(=O)(=O)c1ccc(OC)c(NC(=O)c2ccc(OC)c([N+](=O)[O-])c2)c1	13	0	-14	13*	7	7	0	1
Cc1ccc(C(=O)OCC(=O)c2c[nH]c3ccccc23)cc1S(=O)(=O)N1CCOCC1	-3	-1	-23	10.0*	-3	-1	-7	3
CC1CCCCC1N(C(=O)c1cc(C2CC2)on1)C1CCCCCC1 (configuration not stated)	2	1	4	-4	-2	0	·	·
COCCNC(=O)C1CC(=O)N(C2CCCC2)C1 (configuration not stated)	2	0	3	-3	5	-1	·	·
Cc1ccc(CNC(=O)OC(C)(C)C)c(/C=C/S(=O)(=O)NCc2ccc(F)cc2)c1	2	0	-1	3	3	4	·	·
CC(C)c1ccc(S(=O)(=O)Nc2ccc3c(c2)OCO3)cc1	8	0	-23	12*	1	4	8	6
COc1ccc(N2CCN(C(=O)CCC(=O)N3CCOc4ccc(Cl)cc43)CC2)cc1	11	0	8	11*	10	6	29*	8
CCOC(=O)c1nn(-c2ccc(C)cc2)cc1O	-9	-2	-8	-3	-6	-4	·	·
Cc1ccc(-n2c(SCC(=O)Nc3ccc(Oc4ccccc4)cc3)nnc2-c2cccc(C)c2)cc1	-8	0	0	-1	0	0	·	·
O=C1OCCN1C(=O)[C@H]1[C@H](c2ccc(Cl)cc2)C(c2ccccc2)=NN1c1ccc(Br)cc1	i	-84	-21	-243	i	i	·	·
CCOC(=O)c1c(-c2ccccc2)csc1NC(=O)CSc1nncs1	14	0	-31	9.0*	-1	5	17	13*
O=C(CCCc1c[nH]c2ccccc12)Nc1ccc2ccccc2c1	8	0	-95	10*	2	0	1	4
O=S(Cc1ccc(Br)cc1)Cc1nnc(SCc2ccc(Cl)cc2)n1-c1ccccc1 (configuration not stated)	18	0	-28	8.6*	0	0	27*	15*
CC(C)c1ccccc1NS(=O)(=O)N(C)C	-4	0	3	-2	2	0	·	·
CN(C)c1ccc(C(=O)NCC2CCN(C(=O)C(=O)c3cccs3)CC2)cc1	1	1	4	1	2	0	·	·
COc1ccc(C2C(C(=O)Nc3cc(OC)c(OC)c(OC)c3)CCC(=O)N2c2ccc(OC)cc2)cc1 (configuration not stated)	-5	0	-3	0	-2	-1	·	·
SMILES	ADAM10 inh	KLK7 zymogen act	HGIII-sPLA2 inh	ADAM17 inh	PLCb3 inh	PLCg1 inh	ADAM10 counter	ADAM17 confirm
CCOC(=O)Cc1csc(NC(=O)c2cc(C)c(C)s2)n1	-10	0	-8	11*	-14	-1	5	8.9*
C=CCC[C@@H](Cc1ccc(F)cc1)C(=O)OC[C@@H](Cc1c[nH]c2ccccc12)NC(=O)[C@@H](CC=C)CC(=O)N(CCO)Cc1ccccc1	7	0	-79	9.5*	-5	0	37*	21*
COc1ccc(CN(C)C(=O)c2cc(-c3ccccc3)nc3ccc(C)cc23)c(OC)c1	14	1	-12	12*	2	8	3	5
O=C(NC1CC1)c1ccc2c(c1)C1C3CCC(C3)C1C(c1ccccc1)N2 (configuration not stated)	17	1	8	9.6*	10	6	11	9.4*
Cc1ccc(S(=O)(=O)Nc2ccccc2CNc2ccccn2)cc1	14	0	-13	8.8*	-1	1	18	10*
COc1cccc(C(=O)COc2cccc(NC(=O)c3ccco3)c2)c1	6	-1	-38	9.2*	-5	2	7	7
O=C(Nc1cccc(S(=O)(=O)NCc2ccco2)c1)c1cc(-c2ccccc2)nc2ccccc12	16	-3	-20	10*	-8	1	31*	17*
Cc1nn(C(C)C(=O)O)c(C)c1[N+](=O)[O-] (configuration not stated)	-4	0	2	1	4	1	·	·
CC(C)(C)c1ccc(OCc2nc(-c3ccccn3)no2)c(Br)c1	16	0	-10	8.7*	1	-1	15	18*
CCCC1CCC2(CCCN2CCOC(=S)Nc2ccccc2)CC1 (configuration not stated)	2	·	8	-5	-2	3	·	·
